Results as given in PubChem BioAssay (NCI).
This is part of a sample that, as a whole, favours compounds with a hit. Of some 83,000 tested, about 20% had one in any assay.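 Treatment: one concentration, 48 hours, 96-well format. Scoring: percent growth, with anything below 10 considered active.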 Activity calls are given as the source filed them.

What was measured:
Test in all cases: NCI-60 one-dose screen, 48 h (100 = growth as untreated, 0 = no growth, -100 = all killed)
[1] = system: SK-MEL-2 melanoma; conditions: 10 µM unless noted
[2] = system: EKVX NSCLC; conditions: 10 µM unless noted
[3] = system: SN12C renal; conditions: 10 µM unless noted
[4] = system: UO-31 renal; conditions: 10 µM unless noted
[5] = system: TK-10 renal; conditions: 10 µM unless noted
[6] = system: ACHN renal; conditions: 10 µM unless noted
[7] = system: CAKI-1 renal; conditions: 10 µM
[8] = system: A498 renal; conditions: 10 µM unless noted
[9] = system: CCRF-CEM leukemia; conditions: 10 µM unless noted
[10] = system: MOLT-4 leukemia; conditions: 10 µM unless noted
[11] = system: RPMI-8226 leukemia; conditions: 10 µM unless noted
[12] = system: OVCAR-8 ovarian; conditions: 10 µM unless noted
[13] = system: OVCAR-5 ovarian; conditions: 10 µM unless noted
[14] = system: OVCAR-4 ovarian; conditions: 10 µM unless noted
[15] = system: SK-OV-3 ovarian; conditions: 10 µM unless noted
[16] = system: IGROV1 ovarian; conditions: 10 µM unless noted
[17] = system: HS 578T breast; conditions: 10 µM unless noted
[18] = system: NCI/ADR-RES ovarian; conditions: 10 µM unless noted
[19] = system: SR leukemia; conditions: 10 µM unless noted
[20] = system: OVCAR-3 ovarian; conditions: 10 µM unless noted

Measured: growth

Cc1ccc(-c2cc(-c3cccc4ccccc34)n3c(n2)nc2ccccc23)cc1
inactive: [1] 105% | [2] 78.7% | [3] 61.2% | [4] 37.9% | [5] 69.1% | [6] 24.8% | [7] 23.1% | [8] 52.5% | [9] 37.5% | [11] 65.2% | [12] 58.4% | [13] 92.7% | [14] 79.6% | [15] 100% | [16] 59.5% | [17] 56.5% | [18] 67.7%
active: [10] 4.63%

Cc1ccc(C2CC(c3ccc(Nc4nc(NCCO)nc(Nc5ccc(Cl)cc5)n4)cc3)=Nc3c(N)nc(N)nc3N2)cc1 (stereo not given)
inactive: [1] 99% | [2] 33.1% | [8] 77.9% | [15] 114% | [17] 11.9%
active: [3] -65.8% | [4] -91.6% | [5] -84.5% | [6] -36.6% | [7] -9.94% | [9] -23.2% | [10] -29.3% | [11] -55.4% | [12] -81% | [13] -63.3% | [14] -54.4% | [16] -63.3% | [18] -39.8%

COc1ccc(-c2cc(-c3cccc4ccccc34)n3c(n2)nc2ccccc23)cc1OC
inactive: [1] 98.2% | [2] 69.2% | [3] 10.9% | [4] 29.4% | [5] 53.1% | [7] 17.3% | [8] 38% | [12] 34.3% | [13] 52.2% | [14] 71.9% | [15] 35.3% | [16] 52.3% | [17] 46.3% | [18] 47.4%
active: [6] 8.14% | [9] 3.68% | [10] 7.55% | [11] -18.4%

COc1ccc(NC(=O)Cn2cc(CN3C(=O)c4ccc([N+](=O)[O-])cc4C3=O)nn2)cc1
inactive: [1] 112% | [2] 105% | [3] 99.7% | [4] 88.1% | [5] 103% | [6] 104% | [7] 87.7% | [8] 88.2% | [9] 109% | [10] 101% | [11] 102% | [12] 94.2% | [13] 115% | [14] 112% | [15] 93.2% | [16] 107% | [17] 106% | [18] 100%

O=C(Cn1cc(CN2C(=O)c3ccc([N+](=O)[O-])cc3C2=O)nn1)Nc1ccccc1Br
inactive: [1] 114% | [2] 105% | [3] 103% | [4] 88.1% | [5] 104% | [6] 108% | [7] 103% | [8] 101% | [9] 95.1% | [10] 105% | [11] 102% | [12] 116% | [13] 106% | [14] 113% | [15] 90.5% | [16] 97.5% | [17] 110% | [18] 99.3%

Cn1c2ccccc2c2c3c(c4c5ccc(Br)cc5oc4c21)C(=O)N(O)C3=O
inactive: [1] 98.6% | [2] 96.6% | [3] 92.7% | [5] 101% | [6] 69.5% | [7] 40.4% | [9] 14.6% | [11] 64.6% | [12] 73.1% | [13] 110% | [14] 85.3% | [15] 101% | [16] 69.7% | [17] 102% | [18] 92.5%
active: [4] -91.6% | [8] -6.15% | [10] 7.13%

COc1cc(C2CC(c3ccc(Nc4nc(NCCO)nc(Nc5ccc(Cl)cc5)n4)cc3)=Nc3c(N)nc(N)nc3N2)cc(OC)c1OC (stereo not given)
inactive: [1] 75.9% | [2] 109% | [3] 49.9% | [4] 85.1% | [5] 95.8% | [6] 79.3% | [7] 53.8% | [8] 99.8% | [9] 23.8% | [10] 19.9% | [11] 37.5% | [12] 47.6% | [13] 119% | [14] 65.2% | [15] 125% | [16] 62.5% | [17] 35% | [18] 103%

O=C(Nc1cccc(-c2nc(-c3ccc(NC(=O)c4cccs4)cc3Cl)no2)c1)Nc1ccc(NC(=O)C2CC2)c(C(F)(F)F)c1
inactive: [18] 45.5%
active: [1] -50.2% | [2] -34.2% | [3] -51.8% | [4] -23.6% | [5] -28.2% | [6] 0.236% | [7] -67.7% | [8] -89% | [9] 6.43% | [10] -4.78% | [19] -25.9% | [12] 2.05% | [13] -14.6% | [14] -81.3% | [16] -40.4% | [20] -54.2% | [17] -27.1%

O=C(Cn1cc(CN2C(=O)c3ccc([N+](=O)[O-])cc3C2=O)nn1)Nc1ccc(F)cc1Cl
inactive: [1] 101% | [2] 97.7% | [3] 101% | [4] 81.3% | [5] 91.2% | [6] 96.9% | [7] 89.9% | [8] 85.8% | [9] 95.6% | [10] 108% | [11] 100% | [12] 96.8% | [13] 102% | [14] 106% | [15] 89.7% | [16] 100% | [17] 111% | [18] 98.3%

Nc1nc(N)c2c(n1)NC(c1ccccc1)CC(c1ccc(Nc3nc(NCCO)nc(Nc4ccc(Cl)cc4)n3)cc1)=N2 (stereo not given)
inactive: [1] 71.9% | [2] 92.6% | [3] 49.4% | [4] 43.9% | [5] 63.7% | [6] 70.2% | [7] 61% | [8] 71.3% | [13] 111% | [14] 57.2% | [15] 116% | [16] 64.3% | [17] 79.9% | [18] 48.4%
active: [9] -11.2% | [10] 1.48% | [11] -56.2% | [12] -20%

CC(=O)Nc1ccc(NC(=O)Nc2cccc(-c3nc(-c4ccc(NC(=O)c5cccs5)cc4Cl)no3)c2)cc1C(F)(F)F
active: [1] -61.4% | [2] -35.9% | [3] -64.5% | [5] -32.7% | [6] 3.84% | [7] -73.2% | [8] -87.9% | [9] 6.64% | [10] -0.998% | [19] -7.39% | [12] -15.8% | [13] -37.9% | [14] -94.5% | [15] -66% | [16] -57.6% | [20] -63.4% | [17] -28.3%
inactive: [4] 14.4% | [18] 55.5%

COc1ccc2c(c1)oc1c3[nH]c4ccccc4c3c3c(c21)C(=O)N(O)C3=O
inactive: [1] 70.8% | [2] 92.5% | [3] 40.5% | [4] 22.4% | [5] 119% | [6] 11.5% | [7] 19.6% | [11] 28% | [12] 48.4% | [13] 110% | [14] 77.9% | [15] 39.1% | [16] 41.2% | [17] 77.9% | [18] 59.6%
active: [8] -1.48% | [9] 6.73% | [10] -2.02%

CCOC(=O)Nc1cccc(-n2cnc3cc(-c4ccc(O)cc4)ccc32)c1
inactive: [1] 15.8% | [2] 42.7% | [3] 31.2% | [4] 26.4% | [5] 57.1% | [6] 19.9% | [7] 33% | [9] 24.5% | [10] 10.6% | [11] 20.2% | [12] 21.8% | [13] 41.1% | [14] 56% | [15] 34% | [16] 32.3% | [17] 16%
active: [8] -25.1% | [18] 7.05%

Cn1c2ccc(Br)cc2c2c3c(c4c5cc(F)ccc5oc4c21)C(=O)N(O)C3=O
inactive: [1] 110% | [2] 90.1% | [3] 90.2% | [4] 75.4% | [5] 142% | [6] 78% | [7] 69.2% | [8] 94.2% | [9] 14.7% | [10] 43% | [11] 76.7% | [12] 75.1% | [13] 108% | [14] 103% | [15] 90.2% | [16] 63.5% | [17] 92.8% | [18] 75.5%

CC1(C)CC[C@]2(C(=O)N3CCCN(CC#N)CC3)CC[C@]3(C)C(=CC[C@@H]4[C@@]5(C)CC[C@H](O)C(C)(C)[C@@H]5CC[C@]43C)[C@H]2C1
inactive: [1] 76.8% | [2] 91.2% | [3] 59.6% | [4] 63.7% | [5] 81.7% | [6] 59% | [7] 43.7% | [8] 39.8% | [9] 18.2% | [10] 19.1% | [11] 19.9% | [12] 55.7% | [13] 84.1% | [14] 86.7% | [15] 83.7% | [16] 66.1% | [17] 78.8% | [18] 57.2%

COC(=O)c1c(C(=O)OC)c2n(CC(=O)Nc3cccc4cccnc34)c3ccccc3n2c1C(=O)c1ccc(C)cc1
inactive: [1] 102% | [2] 97.4% | [3] 92.5% | [4] 75.7% | [5] 108% | [6] 97.6% | [7] 104% | [8] 105% | [9] 95.4% | [10] 93.3% | [19] 122% | [12] 92.4% | [13] 102% | [14] 99.8% | [15] 119% | [16] 97.6% | [20] 114% | [17] 111% | [18] 96%
